Assay outcomes (PubChem)
Only some compounds are listed: those with a hit (about 1.5% of all), similar ones and a draw of the others.
MEX-5 binding = C. elegans MEX-5 TCR-2 RNA binding activity. MEX-5/FITC-TCR2 RNA binding, fluorescence polarization; hits give low values. activity score (negative = inhibition of binding), % at 10 µM. 300,000 compounds, 0.38% hits;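 active = inhibition past about -25% in most replicates, and total fluorescence under double the plate's negative control median, limit read from the data; inconclusive = replicates evenly split on the limit, or fluorescence at least double controls; inactive = too little inhibition in most replicates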;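 also: 0% = DMSO and -100% = 5 µM competing unlabeled TCR2 RNA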
EBV gp42 block = blocks Epstein-Barr virus glycoprotein 42 binding; inhibition, % (tested at 21.74 µM); Fluorescence polarization binding assay, mP read-out; 220,000 compounds, 0.42% hits; Q1HVG2; in the data active = inhibition above about 50%
BCLXL inh = blocks human Bcl-xL binding to Bim BH3 peptide | 320,000 compounds, 0.7% hits | GST-Bcl-xL / FITC-Bim BH3 peptide fluorescence polarization | inhibition, % at 10.9 µM | Q07817;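 active = inhibition above the mean of all tested compounds plus 3 SD, cutoff set per campaign, cut at about 30% in these data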;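 also: 0% = DMSO wells and 100% = unlabeled Bim-BH3 peptide competitor; inhibitors lower millipolarization by displacing the labeled peptide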
E coli Lon inh = E. coli protease La inhibition. inhibition, % at 7.94 µM. P0A9M0. 360,000 compounds, 0.42% hits. purified E. coli Lon protease, fluorescence polarization; in the data active = inhibition above about 13%, passing the limit was not always enough;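 also: 0% = enzyme with probe and DMSO and 100% = no enzyme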
Target sequence (P0A9M0 whole entry, looked up): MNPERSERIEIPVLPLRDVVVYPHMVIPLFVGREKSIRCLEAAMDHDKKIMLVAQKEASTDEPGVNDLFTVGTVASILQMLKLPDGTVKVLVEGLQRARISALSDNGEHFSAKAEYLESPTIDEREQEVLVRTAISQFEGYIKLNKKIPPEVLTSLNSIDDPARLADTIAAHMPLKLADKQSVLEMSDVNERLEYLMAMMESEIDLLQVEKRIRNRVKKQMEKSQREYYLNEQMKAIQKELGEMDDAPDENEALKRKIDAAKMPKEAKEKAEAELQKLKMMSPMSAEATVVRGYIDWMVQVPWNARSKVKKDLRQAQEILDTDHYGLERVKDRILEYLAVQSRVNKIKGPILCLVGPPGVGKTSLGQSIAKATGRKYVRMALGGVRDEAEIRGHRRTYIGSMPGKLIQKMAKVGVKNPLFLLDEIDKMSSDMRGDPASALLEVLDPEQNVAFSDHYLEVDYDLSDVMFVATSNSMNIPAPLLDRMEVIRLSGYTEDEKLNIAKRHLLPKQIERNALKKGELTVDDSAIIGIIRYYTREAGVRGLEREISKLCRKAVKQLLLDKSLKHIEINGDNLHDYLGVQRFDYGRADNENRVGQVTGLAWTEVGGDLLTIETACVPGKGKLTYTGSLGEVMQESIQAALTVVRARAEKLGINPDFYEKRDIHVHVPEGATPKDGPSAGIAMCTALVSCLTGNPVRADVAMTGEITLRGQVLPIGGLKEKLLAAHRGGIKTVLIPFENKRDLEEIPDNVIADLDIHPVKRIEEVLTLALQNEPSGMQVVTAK
GLD-1 RNA inh = GLD-1-TGE RNA interaction inhibition (C. elegans). purified GLD-1 + fluorescein TGE RNA, fluorescence polarization. AID 2280. inhibition, % at 5.96 µM. 320,000 compounds, 0.44% hits;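 active = percent inhibition above a per-plate cutoff, the plate mean of test compounds plus 3 SD, cut at about 30% in these data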;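 also: 0% = DMSO wells with GLD-1 and probe and 100% = wells lacking GLD-1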
MCL1 BIM primary = disrupts human MCL1 binding to BIM-BH3 peptide; Q07820; GST-MCL1 / FITC-Bim-BH3 fluorescence polarization; inhibition, % at 10.9 µM; 320,000 compounds, 0.68% hits; AID 2057;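 active = inhibition above the mean inhibition of all tested compounds plus 3 SD, set per campaign, cut at about 40% in these data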;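 also: 0% = DMSO wells and 100% = unlabeled Bim-BH3 peptide control; higher means more loss of mP so more displacement of Bim peptide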
Numbers without * were called inactive; ? = inconclusive; . = no result given.

SMILES | MEX-5 binding | EBV gp42 block | BCLXL inh | E coli Lon inh | GLD-1 RNA inh | MCL1 BIM primary
CCCC1c2ccc(C)n2CCN1C(=O)Nc1ccc(F)cc1 (stereo not drawn) | -3 | 7 | 46* | 0 | 15 | 37
C#CCOCCOCCOCCNc1nc(N2CCN(C(=O)[C@H]([C@@H](C)CC)n3cc([C@@H](N)CO)nn3)CC2)nc(N2CCN(C(=O)[C@H]([C@@H](C)CC)n3cc([C@@H](N)CC(C)C)nn3)CC2)n1 | -38* | 29 | 43* | 0 | 21 | 43*
COCCNC(=S)N1CCC(NC(=O)c2ccco2)CC1 | 1 | -18 | 1 | -6 | 4 | -1
Cc1ncc(/C=C2\C(=O)Nc3ccccc32)[nH]1 | -40* | -4 | 2 | . | -3 | -8
CCN(CC)c1ccc(C=C2C(=O)OC(C)(C(C)(C)C)OC2=O)cc1 (stereo not drawn) | -69* | . | -21 | -13 | -5 | -38
CCCc1cc(=O)[nH]c(SCCN2C(=O)c3ccccc3C2=O)n1 | 0 | 1 | -4 | -6 | 7 | -4
COc1cc(C(=O)NNC(=O)CNC(=O)C2CCCCC2)ccc1OC(C)C | . | . | . | 6 | 2 | .
CCOC(=O)/C(C#N)=C\c1ccc(N2CCN(C/C=C/c3ccccc3)CC2)cc1 | ? | 131* | -30 | -97 | -25 | -59
COc1ccc(-c2nn(-c3ccccc3)cc2CNC[C@H]2O[C@@H](n3ccc(=O)[nH]c3=O)[C@H](O)[C@@H]2O)cc1 | . | . | . | -14 | . | .
Cc1ccc(C)n1-c1cccc(C(=O)O)c1 | -93* | 17 | 26 | . | 14 | 71*
Cc1cc(C)cc(N2C(=O)CC(Sc3ncn[nH]3)C2=O)c1 (stereo not drawn) | 6 | -27 | 9 | -7 | 0 | 8
COc1ccc(C=C(c2nc3ccccc3s2)c2nc3ccccc3s2)cc1O | -3 | 5 | 11 | 1 | 32* | -5
O=C(CNc1n[nH]c(=O)[nH]c1=O)N/N=C/C1CC=CCC1 (stereo not drawn) | 0 | 0 | 4 | 2 | 1 | 0
CCCOc1ccccc1-c1nc2c([nH]1)c(=O)[nH]c(=O)n2C | -9 | 22 | 35* | 3 | 15 | 32
Cc1cc(C)n2nc(SCC(=O)N3CCCC(C)C3)nc2n1 (stereo not drawn) | . | . | . | 1 | -3 | .
Cc1ccc(C(=O)ONc2ccc(N=NC(=O)c3ccccc3O)cc2)cc1 | 0 | 93* | 5 | 3 | 10 | 8
CCC1=NN2C(=N)/C(=C\c3cccn3-c3ccc(Br)cc3)C(=O)N=C2S1 | 7 | 59* | . | -3 | . | .
CC(C)Cn1c(N)c(C(=O)COC(=O)[C@@H]2CCCN2C(=O)c2cccs2)c(=O)n(C)c1=O | 0 | -2 | 0 | -6 | -2 | 1
COc1cc(/C=C2\SC(=O)N(Cc3ccc(F)cc3)C2=O)cc([N+](=O)[O-])c1O | -1 | 58* | . | 0 | . | .
O=C(/C(=C(\[O-])c1ccccc1)[n+]1ccc2ccccc2c1)c1ccc(Cl)cc1 | -10 | 67* | 9 | -21 | 4 | 3
Brc1ccc(NC2=Nc3ccccc3CC2)cc1 | -2 | -4 | 41* | -3 | -5 | 9
CC1Cc2ccccc2N1Cc1cc(=O)n2ccsc2n1 (stereo not drawn) | . | 29 | 33* | 10 | 11 | 26
C/C(CC(=O)Nc1cccc(Br)c1)=N\NC(=O)c1ccc(O)cc1O | -2 | . | 6 | -1 | 2 | 17
CC1CCN(C(=O)COC(=O)c2ccc(=O)n(Cc3ccccc3)n2)CC1 | 0 | . | -6 | -3 | -1 | -5
Cc1ccc(CNC(=O)c2ccc3c(=O)c(O)c(-c4ccc(C)cc4)[nH]c3c2)cc1 | -1 | -16 | 2 | 0 | 2 | 3
SMILES | MEX-5 binding | EBV gp42 block | BCLXL inh | E coli Lon inh | GLD-1 RNA inh | MCL1 BIM primary
Cc1cccc(-n2c(=O)c3ccccc3n3c(=S)[nH]nc23)c1C | 2 | . | -28 | 2 | 1 | -21
CCOC(=O)[C@H](O)[C@@H](O)c1cccc([C@H](O)[C@@H](O)C(=O)OCC)c1 | 0 | . | 6 | 9 | 3 | 2
CC(=O)c1cccc(NC(=O)c2cc(=O)[nH]c3ccc(S(=O)(=O)N4CCOCC4)cc23)c1 | . | . | . | -8 | 6 | .
Nc1nc(C2CC(=O)OC23CCCCC3)cs1 (stereo not drawn) | -2 | -30 | 9 | -2 | -5 | 11
Cc1c(Cl)cnc(NC(=O)COC(=O)c2ccncc2)c1Cl | . | . | 34* | 8 | 18 | 37
Cc1c(CN2CCCCC2)c(O)n(CCCO)c(=O)c1C#N | -46* | -4 | 35* | -2 | 27 | 35
COc1cc(OC)c(NS(=O)(=O)c2cc(C(=O)OCC(=O)NCC3CCCO3)ccc2OC)cc1Cl (stereo not drawn) | 0 | -8 | -4 | 5 | 8 | 1
CCN(CC)c1ccc(/C=C(/C#N)c2nc3ccc(C)cc3[nH]2)c(OC(C)C)c1 | -15 | 67* | 42* | -446 | 6 | 24
CC(NC(=O)C1CCN(C(=O)c2ccc(F)cc2)CC1)c1ccc(-n2ccnc2)cc1 (stereo not drawn) | . | . | 1 | 7 | 1 | -3
Cc1cccc(C)c1OCC(O)Cn1ccnc1C (stereo not drawn) | 0 | 84* | -2 | 8 | -4 | 5
COc1ccc(/C=N/Nc2nc3ccccc3s2)cc1O | -1 | -2 | . | 10 | . | .
Cc1cccc(CSc2nc3c(c(-c4cccs4)c2C#N)CN(C)CC3)c1 | -3 | -7 | 33* | -21 | -1 | 28
O=C(O)c1cccc(-n2cccc2/C=C2/NC(=O)N(c3ccc(Cl)cc3)C2=O)c1 | . | 95* | . | -12 | . | .
Cc1c(Cl)cnc(NC(=O)COC(=O)[C@H](C)NC(=O)c2ccccc2)c1Cl | . | . | 32* | -4 | 16 | 46*
O=C1NC(=Nc2ccccc2)/C(=C/c2ccco2)S1 | -3 | -8 | 42* | 5 | -36 | 47*
CCc1cc2c(=O)c(-c3nc4ccccc4n3C)c(C)oc2c(CN(CC)CC)c1O | 1 | -12 | -2 | 5 | 7 | -3
COCCNC(=O)C(c1ccc(Cl)cc1)N(CCOC)C(=O)CCC(=O)Nc1nccs1 (stereo not drawn) | 0 | 3 | -2 | 8 | 0 | 0
Cc1nc2ccc(NC(=O)NC(=O)c3c(Cl)cccc3Cl)cc2o1 | 1 | -6 | 43* | 5 | 2 | 4
COc1ccc(CCn2c(=N)c(C(=O)NC3CCCCC3)cc3c(=O)n4ccccc4nc32)cc1 | -45* | . | 9 | -3 | 0 | -2
Cc1ccc(SCCN2CCC(O)CCC2=O)cc1 (stereo not drawn) | 2 | . | 4 | 6 | 3 | 5
Cc1ccc(OCCC(=O)OCC(=O)N2CCN(S(=O)(=O)c3ccc(C)cc3C)CC2)cc1 | 0 | . | -5 | -4 | 2 | -2
N#CN1C2CCC1CC(O)(c1ccccc1)C2 (stereo not drawn) | . | . | . | -6 | . | .
Cc1ccc(CNc2ncc(-c3ccc4c(c3)OCO4)n2C)cc1 | 0 | -16 | 8 | -1 | -7 | 6
O=C(CN1CCN(C(=O)c2ccco2)CC1)N1CCc2[nH]c3ccccc3c2C1 | -7 | 0 | 36* | . | -17 | 30
